Assay outcomes: PubChem BioAssay, National Center for Advancing Translational Sciences (NCATS)
The sample as a whole holds a higher share of hits than the screen did.
Methyltransferases: Primary Screen for Target Class Profiling of Small Molecule Inhibitors of Methyltransferases; purified enzyme, MTase-Glo SAH luminescence; hits give low values; calls only at 40 µM; hit rate 3.9% among 25,000; AID 1745853, 2022; call rule not given here
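Each enzyme was reacted with SAM and its substrate, with compounds tested once at 40 uM; SAH formed was read by MTase-Glo luminescence.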
An asterisk follows results filed as active; ! = not active in a repeat. % is scaled to controls: 0 for no effect and ±100 for the full control effect.

`COC(=O)c1ncn2c1C(=O)N(Cc1cccc(OC)c1)C(C)(C(=O)NC1CCCC1)C2` (configuration not stated) gave Methyltransferases inactive.
NC1(Cc2ccc(Cl)cc2)CCN(c2ncnc3[nH]ccc23)CC1 was read as Methyltransferases active.
Screening CC1CCCCC1NC(=O)C1(C)Cn2c(cc3occc32)C(=O)N1Cc1ccc(F)cc1 (configuration not stated) returned Methyltransferases inactive.
CC1=CC(=O)C2C(C)(C)CCCC2(C)C12CCC1(COC(=O)C1)O2 (configuration not stated) was read as Methyltransferases active.
For Cc1cc2c(cc3n2CC(C)(C(=O)NC2CCCCCC2)N(CCCN2CCOCC2)C3=O)o1 (configuration not stated) the results were Methyltransferases inactive.
`Cc1noc2c(Nc3ccc(C(N)=O)cc3)cc(-c3ccsc3)nc12` gave Methyltransferases inactive.
Screening CCOc1ccc(N2C(=O)CSc3c(c4ccccc4n3C)C2C(=O)NCCCOC(C)C)cc1 (configuration not stated) returned Methyltransferases inactive.
`CN(C)C/C=C/C(=O)Nc1cccc(C(=O)Nc2ccc(Nc3nccc(-c4cccnc4)n3)cc2)c1` gave Methyltransferases active.
COc1ccc2cc3n(c2c1)CC(C)(C(=O)NC1CCCC1)N(Cc1ccc2c(c1)OCO2)C3=O (configuration not stated) was read as Methyltransferases inactive.
`C=Cc1ccc(CSc2nnc3n(CCC(C)C)c(=O)c4ccccc4n23)cc1` gave Methyltransferases inactive.
For CC(C)c1c2cc(-c3ccnc(NC4CCC(NC5CCOCC5)CC4)n3)ccc2nn1C (configuration not stated) the results were Methyltransferases active.
COCCCNC(=O)c1cc2n(n1)CC(C)(C(=O)NCc1ccc(F)cc1)N(C)C2=O (configuration not stated) was read as Methyltransferases inactive.
`CCc1ccc(N2C(=O)c3cc4occc4n3CC2(C)C(=O)NC2CCCCC2C)cc1` (configuration not stated) gave Methyltransferases inactive.
`CCc1nc(NC(=O)Cn2nc3c(cc2=O)CCCC3)sc1C` gave Methyltransferases inactive.
Screening CN[C@@H](C)C(=O)N1CCC(c2cc(N3CCOCC3)nc(C)n2)CC1 returned Methyltransferases inactive.
For COc1ncccc1-c1n[nH]c2c1CC(=O)N(Cc1ccccc1)C2 the results were Methyltransferases inactive.
For COc1cccc(Cn2nc3n(CC(C)C)c(=O)c4ccc(C(=O)NC5CCCCC5)cc4n3c2=O)c1 the results were Methyltransferases inactive.
`CC(C)CNC(=O)c1ccc2c(=O)n(Cc3ccccc3)c3nn(CC(=O)c4ccccc4)c(=O)n3c2c1` gave Methyltransferases inactive.
For CC1(C)CCCC2(C)C1C(O)C=C(CO)C2(O)CO (configuration not stated) the results were Methyltransferases inactive.
For O=c1[nH]c2ccc(S(=O)(=O)Nc3ccc(N4CCOCC4)cc3)cc2[nH]1 the results were Methyltransferases inactive.
Screening Cc1cc2c(cc3n2CC(C)(C(=O)NC2CCCCC2)N(CCc2ccccc2)C3=O)o1 (configuration not stated) returned Methyltransferases inactive.
CCOc1ccc(-c2ccc(Cn3c(CC(C)(C)C(=O)O)c(SC(C)(C)C)c4cc(OCc5ccc(C)cn5)ccc43)cc2)cn1 was read as Methyltransferases active.
Screening CC1(C(=O)NC2CCCC2)Cn2c(ccc2-c2ccco2)C(=O)N1Cc1cccc(Br)c1 (configuration not stated) returned Methyltransferases inactive.
Screening CC1CCCC(NC(=O)C2(C)Cn3c(cc4sccc43)C(=O)N2Cc2cccc(Cl)c2)C1C (configuration not stated) returned Methyltransferases inactive.
Cc1ccc(CCN2C(=O)CSc3c(c4ccccc4n3C)C2C(=O)NCCCOC(C)C)cc1 (configuration not stated) was read as Methyltransferases inactive.
Screening O=Cc1ccc(N2CCN([S+](=O)([O-])C3CC3)CC2=O)cc1 returned Methyltransferases inactive.
Screening CC(C)CCNC(=O)C1(C)Cn2nc(C(=O)NC3CCCC3)cc2C(=O)N1C (configuration not stated) returned Methyltransferases inactive.
CC(=O)Nc1c2n(c3ccccc13)CC(C)(C(=O)NCCC(C)C)N(Cc1ccccc1C)C2=O (configuration not stated) was read as Methyltransferases inactive.
Screening CCC(C)NC(=O)c1ccc2c(=O)n(C)c3nn(CC(=O)Nc4ccccc4C)c(=O)n3c2c1 (configuration not stated) returned Methyltransferases inactive.
For CC(C)OCCCn1c(=O)c2ccccc2n2c(CCC(=O)Nc3ccc(F)cc3)nnc12 the results were Methyltransferases inactive.
CC(C)N(CCCNC(=O)Nc1ccc(C(C)(C)C)cc1)C[C@H]1O[C@@H](n2ccc3c(N)ncnc32)[C@H](O)[C@@H]1O was read as Methyltransferases active!.
Screening O=C(CCc1nnc2ccc(NCc3ccccc3Cl)nn12)NCC1CCCO1 (configuration not stated) returned Methyltransferases inactive.
`O=C(/C=C/c1ccc(O)c(O)c1)OC[C@H]1O[C@@H](OC2CCCCC2O)[C@H](O)[C@@H](O)[C@@H]1O` (some centres not stated) gave Methyltransferases inactive.
COc1ccc(-c2nc(-c3cc(C(F)(F)F)cc(C(F)(F)F)c3)n(Cc3ccc(C(N)=O)cc3)c2-c2ccc(OC)cc2)cc1 was read as Methyltransferases active.
`c1ccc(CCc2nc3nccc(-c4cccnc4)n3n2)cc1` gave Methyltransferases inactive.
`CC(C)Cn1c(=O)c2ccc(C(=O)NC3CCCCC3)cc2n2c(=O)n(CC(=O)NC3CCCC3)nc12` gave Methyltransferases inactive.
For O=C(c1ccc2c(=O)nc3c(-c4ccccc4)n[nH]n3c2c1)N1CCN(c2ccc(F)cc2)CC1 the results were Methyltransferases inactive.
OCC1OC(Oc2cc(O)cc(/C=C/c3ccc(OC4OC(CO)C(O)C(O)C4O)cc3O)c2)C(O)C(O)C1O (configuration not stated) was read as Methyltransferases inactive.
For C=CC(C)(CCC=C(C)C)O[C@@H]1O[C@H](CO)[C@@H](O)[C@H](O)[C@H]1O (some centres not stated) the results were Methyltransferases inactive.
Screening Cc1ccc(C)c(N2C(=O)CSc3c(c4ccccc4n3C)C2C(=O)NCc2ccc(F)cc2)c1 (configuration not stated) returned Methyltransferases inactive.
`CN(C)CCC[C@]1(c2ccc(F)cc2)OCc2cc(C#N)ccc21` gave Methyltransferases active.
Screening CN(CC(=O)Nc1cccc(F)c1)S(=O)(=O)c1ccc2[nH]c3c(c2c1)CCCC3 returned Methyltransferases inactive.
For Cc1ccccc1CSc1nnc2n(CCCOC(C)C)c(=O)c3cc(Cl)ccc3n12 the results were Methyltransferases inactive.
For C=CC(=O)Nc1cccc(Nc2nc(Nc3ccc(OCCOC)cc3)ncc2F)c1 the results were Methyltransferases active.
For COc1c(CCC(=O)O)cccc1O[C@@H]1O[C@H](CO)[C@@H](O)[C@H](O)[C@H]1O the results were Methyltransferases active.
Screening C=C[C@H]1[C@H](O[C@@H]2O[C@H](CO)[C@@H](O)[C@H](O)[C@H]2O)OC=C2C(=O)OCC[C@]21O returned Methyltransferases inactive.
CC1CC(C)CN(S(=O)(=O)c2ccc3c(c2)oc(=O)n3CC(=O)NC(C)c2ccccc2)C1 (configuration not stated) was read as Methyltransferases inactive.
Screening OC[C@H]1O[C@@H](Oc2ccccc2)[C@H](O)[C@@H](O)[C@@H]1O returned Methyltransferases inactive.
`CCOc1ccc(NC(=O)N2Cc3c(sc4c3CCCC4)-n3cccc3C2c2cccc(C)c2)cc1` (configuration not stated) gave Methyltransferases inactive.
